# Experimental data taken from the supplement of paper PMC6555819.
# How the values were obtained:
# Experiment in all cases: PBM binding z-score (relative to random genomic background probes); higher = stronger binding; sequences stand for … in GC…GCGATTGACAGCGTAGAATGAAGG
# [1] = test system: RARb homodimer (NR concentration 270 nM)
# How it was run: (§1)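 Binding z-scores were set against random background probes. The data came from custom Agilent 4×180K protein-binding microarrays carrying double-stranded probes with 34-nt variable regions, incubated 1 h with ligand-free nuclear receptor dimers. Partner-specific antibodies detected binding, and scanned fluorescence was regression-normalized.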
# [2] = test system: RARg:RXRa (NR concentration 270 nM, RXRa partner concentration 90 nM)
# How it was run: as §1
# [3] = test system: RARg homodimer (NR concentration 270 nM)
# How it was run: as §1
# [4] = test system: RXRa DBDmut IVT, anti-RXR (DBD mutation: RXRa K156A/R161A, NR concentration 90 nM)
# How it was run: as §1
# [5] = test system: RXRa homodimer (NR concentration 180 nM)
# How it was run: as §1
# [6] = test system: THRa:RXRa (NR concentration 90 nM, RXRa partner concentration 90 nM)
# How it was run: as §1
# [7] = test system: THRa homodimer (NR concentration 90 nM)
# How it was run: as §1
# [8] = test system: VDR homodimer (NR concentration 270 nM)
# How it was run: as §1
Sequence,PBM binding z-score [1],PBM binding z-score [2],PBM binding z-score [3],PBM binding z-score [4],PBM binding z-score [5],PBM binding z-score [6],PBM binding z-score [7],PBM binding z-score [8]
CGAACTAGGTCAAAGTACAGTGAAAGGCGACGTA,2.8,4.13,4.62,2,3.1,2.57,0.294,0.766
CCTGCTAGGTCAAGGGTCAGCTAAAGCAGCTCGC,4.91,6.68,6.43,1.48,7.49,3.95,1.24,1.03
TCGAGCAGGTTACGGGGGCATTCAGGGATGAAGA,2.18,3.37,2.29,1.34,2.92,3.65,0.993,2.9
AGTCAAATTTCATCTAGGTAACGTAAGATATGCT,-0.24,-0.128,0.382,0.077,0.184,0.722,0.526,0.0484
CGTCCAAGGTCAGAGAGGTCAGTGACTGCCGAGT,5.15,6.31,6.93,3.54,5.25,4.26,2.58,5.42
ATATGTAGCTTAAGGGTCATTCAGGTTGGTTCGC,3.64,3.62,2.82,1.95,4.27,3.27,1.02,4.07
CGTCAAAGTTCAACTAAGGTAACGTATAGCACGC,4.33,5.92,6.62,4.32,4.78,5.26,1.89,4.37
ATATGTACGTTAGGGTCATTCAGAAAGTAGGGAA,2.98,3.78,2.71,2.3,4.98,3.78,2.87,3.98
CACACTAGGTCAAGAGGTCAAAGTCCGCTTCCCG,5.71,8.04,7.49,3.09,8.05,4.5,3.03,4.78
CCTACTGGGCCAAAGGTCTTTGATTCCAATGCTC,0.557,0.154,0.0453,-0.198,0.321,0.0869,-0.594,-0.573
GATACAGGGTCAAGGCCAGAATACGCGTATTGAT,3.49,5.5,4.93,2.08,5.95,3.62,1.21,1.6
AGTCAAAGTTCAGGACGAGATAACGTAAAGCACG,2.69,3.84,4.59,2.82,2.8,1.76,0.431,1.95
ATATGTAGGTTAGGCTCATTCAGAAAGTAGGGAA,0.0368,0.252,0.612,0.0964,0.205,0.086,-0.237,-0.178
CTAACTAGGTCACGAAAGGTCAAAGTCGAATGAC,5.7,7.92,8.55,2.56,8.14,5.08,2.55,3.54
ATATGTAGGTAACATCCGGGTCATTCAGGCTATG,2.68,2.39,1.58,0.786,2.49,3.62,2.74,2.52
CCGAGTAGGTTACGAGGGGGCCTTCAGTGCGAAT,0.846,2.15,1.32,0.265,0.978,2.11,0.4,0.498
AATACAGGGTCACTAGGTCAGAGTAGGTACGAAT,4.58,6.39,6.22,2.99,6.66,3.92,2.23,3.55
CTCCAAAGGTCGGTTGAGGTGAGTATACGGATAA,2.61,2.87,2.9,0.951,2.46,5,1.56,0.508
CCGAGTAGTTTACGAGGGGGCATTCAGTGCGAAT,1.7,1.92,1.48,2.08,1.37,2.54,0.595,3.37

Sequence,PBM binding z-score [1],PBM binding z-score [2],PBM binding z-score [3],PBM binding z-score [4],PBM binding z-score [5],PBM binding z-score [6],PBM binding z-score [7],PBM binding z-score [8]
CTATGGAGGTTAAGGGGGTCATTCAGTTTGAAAG,4.08,5.71,4.46,3.59,6.48,4.04,2.95,6.81
TCGAGTAGGTTACGGGGGCATCCAGGGATGAAGA,2.2,3.36,2.37,1.27,2.88,3.66,1.12,2.47
ACTAGTTGCTCAGCTGAGGTCACACACAATTCGG,3.77,3.37,2.72,1.09,3.6,4.23,4.94,3.14
CCTACTGGGCCATTGAGAGGTCATTGATCATATG,3.78,4,2.63,0.642,3.13,3.06,1.26,3.78
TCAGATAGGTAAAGGTGAAAGTCGAACGATATGA,1.76,1.57,1.27,0.734,2.33,1.33,-0.218,-0.344
CGAACTAGATCAAAGGACAGTGAAAGGCGACGTA,0.779,0.0763,0.823,-0.208,-0.0824,0.0238,-0.506,0.0452
CGATGTAGGTTAAGGGGGTCATTCAGTTTGAAAG,3.87,5.19,4.02,2.93,5.85,3.81,2.8,6.65
CCTACTGGGCCACGAAAGGTAATTGATTCAGTGA,0.322,0.0783,0.352,-0.464,-0.00441,1.11,-0.00813,-0.234
CCGAGTAGGTAACGAGGGGGCATTCAGTGCGAAT,1.62,1.9,1.27,0.932,1.21,2.73,0.519,3.01
ATATGTAGGTTCGGGTCATTCAGAAAGTAGGGAA,2.51,2.82,2.25,2.71,3.45,3.7,2.82,4
TCGAGTAGGTTACGGGGGCATTCAAGGATGAAGA,2.13,3.22,2.33,1.68,2.9,4.28,1.06,2.77
TAGCCTAGGTCCTTCAGGGGCCAGTATAGAAAGC,0.357,0.825,0.108,-1.03,-0.259,0.402,-0.799,-0.422
CTATGTAGGTTAAGGGGGTCAATCAGTTTGAAAG,3.94,5.13,4.33,1.67,5.67,3.81,1.49,4.34
TGAATGAGGTGAAAGATCAGGGAACGTGGCGTCG,0.154,1.51,0.868,-0.365,2.17,2.78,0.878,-0.213
CGAACTAGGTCACCAGTACAGTGAAGAGGTTGGA,3.14,4.38,5.54,1.33,3.2,3.09,1.33,0.782
ATATGTAGGTTAGGGTCATTCGGAAAGTAGGGAA,3.62,4.07,3.15,2.51,5.06,4.16,3.3,4.24
CATCCAAGGTCAAAGGTCAGTGAAGAGATGACGG,5.65,8.8,7.95,4.08,10.2,4.93,2.74,4.15
ATCTGTAGGTTATCGGGTCATTCAGTTTGCGCAT,3.19,3.59,2.78,1.68,3.48,3.36,3.04,3.95
CTATGTAGGTTAAGGGGGTCATGCAGTTTGAAAG,4.24,5.46,4.16,2.12,6.12,4.11,2.49,5

Sequence,PBM binding z-score [1],PBM binding z-score [2],PBM binding z-score [3],PBM binding z-score [4],PBM binding z-score [5],PBM binding z-score [6],PBM binding z-score [7],PBM binding z-score [8]
CGAACTAGGTCACCAGGACAGAGAAGAGGTTGGA,3.46,4.58,5.47,1.79,3.97,3.37,1.89,0.617
CCGAGTAGGTTACGAGGGGGCTTTCAGTGCGAAT,0.961,1.85,1.36,0.879,1.08,2.33,0.299,0.538
ATATGTAGGTTACATCCGGGTCATTCTGGCTATG,2.67,3.21,1.93,1.51,3.1,3.63,2.37,2.5
AGATGTAGGTTAGGGTCATTCAGAAAGTAGGGAA,3.52,3.98,3,2.56,4.81,3.92,3.4,4.44
ATATGTAGGTTACGGTCATTCAGAAAGTAGGGAA,2.42,2.34,2.47,0.852,1.64,2.08,0.831,0.93
ATATGTAGGTTAGGGTCATGCAGAAAGTAGGGAA,3.55,4.44,3.61,2.02,5.67,4.25,3.53,2.78
AAATGTAGGTTAAGGGTCATTCAGGTTGGTTCGC,3.78,4.73,3.54,2.32,5.91,3.57,1.64,4.26
TCTAGGAGGACACGAAGGTCAGAGCTTTCCAGAG,3.47,3.15,3.8,0.842,2.01,2.61,0.635,0.851
CGAACTAGGTCACGAGGACAGTGAAGAGGTTGGA,3.75,4.91,5.66,1.48,3.85,3.84,2.61,0.957
ATATGTAGGTTAGGGTCAATCAGAAAGTAGGGAA,3.59,4.12,3.71,1.23,5.05,3.83,2.6,2.43
CAAACTAGGTCAAGAGGTCAAAGGCCGCTTCCCG,5.53,8.17,7.84,2.67,7.98,4.21,2.35,4.46
CGTCCAAGGTCAAGGTGAGTGAAAGAGACTCGAA,3.64,5.92,6.65,3.37,6.02,3.8,2.86,1.94
ATATGTAGGTTAGGGTCGTTCAGAAAGTAGGGAA,2.05,1.69,1.16,1.52,2.44,2.85,1.95,2.55
CCTACTGGGCCAAAGGTCATTGACTCCAATGCTC,4.46,5.6,4.61,1.6,6.03,3.38,0.707,1.82
CGACCTAGGTCAAAGGACAGTGAAAGGCGACGTA,3.13,4.74,5.05,1.69,4,2.86,0.639,0.41
CCGAGTAGGTTACGAGGGGGCATTAAGTGCGAAT,2.04,3.1,2.45,1.56,2.14,3.52,0.655,3.56
CGAACTAGGTCAAAGGACCGTGAAAGGCGACGTA,2.22,3.5,4.44,1.42,2.86,2.23,0.043,0.238
AGTCAAAGTTCAGTAGGTAACGTAAGATTCAGCT,3.15,3.74,4.28,3.23,2.08,0.91,-0.604,2.23
